Compounds with a hit are over-represented: about 8.9% of the library has one in this group of screens.
MCF10A rereplic: inducers of DNA re-replication in MCF 10A breast cells. AID 624296. Potency, µM (top dose mostly 46.1 µM), for the others: at the top dose activity, positive = re-replication, most hits filed as activators. 350,000 tested, 2.9% active. MCF 10A DNA re-replication, Hoechst nuclear intensity, 48 h; also: potency is read from the fitted curve at half-maximal effect; % of control where 0% means no effect; nearly all actives have a fitted effect of over 50% in size
SW480 rereplic: DNA re-replication induction in SW480 cells. SW480 DNA re-replication, Hoechst DNA content imaging, 48 h. 340,000 tested, 1.8% active. Potency, µM (top dose mostly 46.1 µM), without a hit: at the top dose re-replication activation, most hits filed as activators; also: potency is read from the fitted curve at half-maximal effect; % of control where 0% means no effect; nearly all actives have a fitted effect of over 55% in size
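Per well, 250 cells were exposed to pinned compound for 48 hr. Nuclear DNA was visualised with Hoechst (40 min, 37 C) and total object intensity recorded by fluorescence scanning.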
DRD3 antagonist: blocks the human D3 dopamine receptor; P35462; D3R cells, DiscoveRx beta-arrestin luminescence, antagonist mode; hits give low values; max response, negative = inhibition, %; 360,000 tested, 2.5% active; in the data active = max response below about -50%; inconclusive = no clear call, values can overlap the other calls; also: % is scaled to controls: 0 for no effect and ±100 for the full control effect
Target sequence (P35462 whole entry, looked up): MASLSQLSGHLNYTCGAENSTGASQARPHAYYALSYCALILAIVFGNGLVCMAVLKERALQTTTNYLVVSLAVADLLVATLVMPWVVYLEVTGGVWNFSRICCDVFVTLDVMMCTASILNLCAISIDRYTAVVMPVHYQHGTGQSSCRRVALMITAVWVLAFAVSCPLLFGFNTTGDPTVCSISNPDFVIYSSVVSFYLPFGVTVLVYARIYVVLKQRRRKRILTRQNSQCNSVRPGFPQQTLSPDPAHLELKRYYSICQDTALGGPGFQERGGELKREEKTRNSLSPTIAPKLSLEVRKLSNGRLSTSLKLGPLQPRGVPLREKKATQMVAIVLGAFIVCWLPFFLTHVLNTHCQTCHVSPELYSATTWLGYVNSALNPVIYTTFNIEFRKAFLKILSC
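Cells plated overnight at 1500 cells/well, then exposed to library compounds with dopamine controls for 90 minutes at 37 degrees C. DiscoveRx reagent added for 30–60 minutes at room temperature; luminescence read, quantitative HTS format.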
D3 ag: D3 dopamine receptor (human) agonism; P35462; D3R DiscoveRx beta-arrestin cells, luminescence, 90 min; max activation, %; 410,000 tested, 0.58% active; AID 652048; in the data active = max activation above about 30%; also: 0% is about no effect
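Agonist-mode cell screen: cells plated at 1500/well and incubated overnight at 37 °C, then exposed to library compounds for 90 min at 37 °C. Detection reagent was added for 30–60 min at room temperature, and luminescence was read.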
KB-V1 MDR tox: KB-V1 MDR subline cytotoxicity; KB-V1 MDR cells viability, CellTiter-Glo, 72 h; Potency, µM (doses to about 46.1 µM), hits mostly cytotoxic; 400,000 tested, 3.4% active; AID 1347076; also: potency is read from the fitted curve at half-maximal effect; % is scaled to controls: 0 for no effect and ±100 for the full control effect; nearly all actives have a fitted effect of over 60% in size
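Drug-selected KB-V1 cells, grown in DMEM lacking phenol red with 10% FBS, receive compound titrations; after three days at 37 degrees C, surviving cell ATP is quantified by CellTiter-Glo luminescence and responses normalized and curve-fitted.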
KB-3-1 cytotox: KB-3-1 parental cell cytotoxicity; KB-3-1 viability, CellTiter-Glo ATP luminescence, 72 h; Potency, µM (highest dose often 46.1 µM), usual class: cytotoxic; 400,000 tested, 1.4% active; also: potency is read from the fitted curve at half-maximal effect; % is scaled to controls: 0 for no effect and ±100 for the full control effect; nearly all actives have a fitted effect of over 60% in size
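KB-3-1 cells, DMEM (no phenol red) + 10% FBS; compound by pin transfer, 72 h, 37 °C. Readout: CellTiter-Glo luminescence after 10 min. Data normalized, curve-fitted.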
* marks the source's active call; other numbers are inactive results; i = inactive; ? = inconclusive; · = no result given; [ ] = remark or other dose. Unless noted, calls follow the shape of the dose curve; as a rule, active = well fitted curve in the direction sought with a large enough effect; inconclusive = small, poorly fitted or top-dose-only effect, or another doubt; inactive = no such curve, though single readings can be large; an effect the other way counts as inactive or inconclusive.

SMILES	MCF10A rereplic	SW480 rereplic	DRD3 antagonist	D3 ag	KB-V1 MDR tox	KB-3-1 cytotox
CCN(CC)CCCNC(=O)c1cc(-c2ccc(OC)c(OC)c2)on1	·	·	·	7	i	i
CCOc1ncccc1C(=O)NCc1ccc(OC)cc1	?	8.2µM*	9	20	13µM*	15µM*
COc1ccc(C(CNC(=O)c2oc3cc(C)c(C)cc3c2C)N2CCCCC2)cc1 (stereo unspecified)	-4%	-21%	?	-17	i	i
CN(Cc1nc2ccccc2c(=O)[nH]1)C(=O)c1ccc(S(=O)(=O)N(C)C)cc1	3%	-2%	18	2	i	i
Cc1ccc(-n2c(C)cc(/C=N/NC(=O)Cn3c4ccccc4c(=O)c4ccccc43)c2C)cc1	15µM*	12µM*	-16	-7	i	i
Cc1cccc(NC(=O)CSc2nnc3ccc(-c4cccnc4)nn23)c1	·	·	-21	-2	i	i
c1ccc(Cc2nnc3sc(-c4ccccn4)nn23)cc1	1%	-4%	19	-1	16µM*	?
CN(C)CCCN1c2ccccc2C(C)(C)c2ccccc21	?	?	·	-19	·	·
CCOc1ccccc1NC(=O)CCNS(=O)(=O)c1ccc2c(c1)CCN2C(=O)C1CC1	·	·	·	-3	i	i
COc1cc(/C=C/c2[nH]c(=O)[nH]c(=O)c2[N+](=O)[O-])ccc1OCCC(C)C	?	?	-6	6	i	i
COc1ccccc1-c1sc2ccccc2c1-c1ccc2c(c1)OCO2	?	12%	?	-20	i	i
Cc1ccccc1C(NC(=O)C1CCN(Cc2ccc(Oc3ccccc3)cc2)CC1)c1ccsc1 (stereo unspecified)	·	·	-56*	-14	?	?
O=S1(=O)CCOC[C@H](Cc2ccccc2)N1Cc1ccc(F)cc1	0%	-17%	-4	4	i	i
CCOC(=O)C(C)Oc1cccc2c(=O)n(CC(=O)NCc3ccccc3)ccc12 (stereo unspecified)	0.58µM*	1.3µM*	-10	-5	2.1µM*	1.2µM*
COC(=O)NCc1c(C)nn(-c2ccccc2)c1-n1cccc1	·	·	·	1	i	i
Cc1ccc(-c2cc(C(=O)N3CCN(S(=O)(=O)c4ccc(Br)s4)CC3)[nH]n2)c(C)c1	·	·	·	7	·	·
CCOC(=O)C1(Cc2ccccc2C(F)(F)F)CCN(C(C)CSC)CC1 (stereo unspecified)	0%	-17%	-54*	-11	i	i
Cc1ccc2sc(N3CCN(C(=O)C4COc5ccccc5O4)CC3)nc2c1C (stereo unspecified)	·	·	·	3	i	?
CCc1nnc(NS(=O)(=O)c2ccc(NC(=S)NC(=O)/C=C/c3ccccc3)cc2)s1	3%	-7%	-68*	-8	?	i
Cc1cccc(C)c1OCc1nc2c3c(-c4ccccc4)c(-c4ccccc4)oc3ncn2n1	·	·	·	5	·	·
COc1ccc(CN2C(=O)N(c3cccc(C)c3)C(=O)C2CC(=O)Nc2ccc(F)cc2)cc1OC (stereo unspecified)	·	·	·	-7	i	i
COc1ccccc1NC(=O)Nc1cccc(C)n1	6%	0%	3	10	?	21µM*
O=C(Nc1ccc(OCc2ccccc2)cc1)Nc1nnc([C@H]2C[C@H](O)[C@@H](CO)O2)s1	·	·	-53*	-14	i	i
O=C(CN1CCN(Cc2ccccc2)CC1)NCc1ccccc1Cl	4%	-3%	0	-5	i	i
Cc1c(Cl)cccc1NC(=O)CCOc1ccccc1	·	·	·	-16	i	i
SMILES	MCF10A rereplic	SW480 rereplic	DRD3 antagonist	D3 ag	KB-V1 MDR tox	KB-3-1 cytotox
Cc1ccc(SCc2cc(=O)[nH]c(Nc3nc(C)c4cccc(C)c4n3)n2)cc1	-6%	-1%	-84*	-7	21µM*	i
CN(C)c1ccc(CNc2nc(-c3ccco3)nn2S(C)(=O)=O)cc1	·	·	·	-4	·	·
CC(C)c1ccc(S(=O)(=O)NCc2ccc3c(c2)CCN3C(=O)c2ccccc2)cc1	·	·	·	0	·	·
C(=C\c1nc2ccccc2o1)/c1ccc2c(c1)OCO2	·	·	·	·	i	i
COc1ccc(Cl)cc1NC(=O)c1c(C(=O)Nc2cccc(C)c2C)sc2nc(C)cc(=O)n12	·	·	·	5	?	i
Cc1ccc(N2CCN(CCCCN3C(=O)C4CCCN4C3=O)CC2)cc1 (stereo unspecified)	-1%	-3%	-78*	-17	i	i
Brc1cccc(CN2CCCCCC2)c1	6%	-9%	-17	-13	?	i
CCN1C(=O)[C@H]2[C@@H](c3ccc(-c4cccc(Cl)c4)c(OC)c3)N[C@@](CC(C)C)(C(=O)OC)[C@H]2C1=O	5.8µM*	?	?	-26	i	?
Cc1ccc2nc3n(c(=O)c2c1)-c1cc2ccccc2cc1C(=O)NC3CC(C)C (stereo unspecified)	·	·	-14	2	i	i
CCOc1cc(/C=N/NC(=O)c2ccc(CN3CCOCC3)cc2)ccc1OCc1ccccc1	8%	-2%	56	5	2.3µM*	?
COc1ccc2c(c1)c1c(c(=O)n(-c3ccccc3)c(=O)n1CC(=O)NCCC1=CCCCC1)n2C	·	·	·	1	i	i
Cc1nn(Cc2ccccc2)c(C)c1C(=O)NCCN1C(=O)S/C(=C\c2ccccc2)C1=O	26µM*	?	13	1	?	i
Cc1ccc(-n2nnnc2Sc2nc([N+](=O)[O-])nn2C)cc1	?	16µM*	-17	5	i	i
CSCCC(=O)N(C)CC1CCN(CCc2cccc(C(F)(F)F)c2)CC1	11%	?	-7	-16	i	i
Cc1cc(C)c[n+](C2=C([O-])c3ccccc3C(=O)/C2=N\S(=O)(=O)c2cccs2)c1	?	2.9µM*	4	-4	i	?
Cc1cccc(NC(=O)c2ccc(S(=O)(=O)NCc3cccnc3)cc2)c1	-1%	-4%	-1	9	21µM*	?
CCc1nnc(NS(=O)(=O)c2ccc(NC(=O)c3ccccc3)cc2)s1	0%	-19%	-11	-4	i	i
COc1cc([N+](=O)[O-])cc(/C=N/NC(=O)CSc2ccccn2)c1O	?	?	-52*	-16	?	?
CCOC(=O)N1CCN(c2nc(SC)nc3sc4c(c23)CC(C)(C)OC4)CC1	14%	-4%	14	2	i	i
O=C(Nc1cc(C(F)(F)F)ccc1-n1cncn1)c1ccc(Br)cc1	1%	-2%	22	-1	?	i
CCCc1n[nH]c2c1/C(=N/O)CC(c1ccccc1)C2 (stereo unspecified)	7%	5%	-25	-13	?	26µM*
CN(CC(=O)NCCc1ccccc1)S(=O)(=O)c1cccc2nsnc12	-18%	?	0	2	9.2µM*	i
CC(C)CNC(=O)CSc1nc2scc(-c3ccccc3)c2c(=O)[nH]1	?	-7%	15	48*	?	i
CN(C)C(=O)CSc1ccc(S(=O)(=O)N2CCCC2)cn1	0%	-3%	-1	6	i	i
